In PubChem BioAssay AID1159580 (chemical genetic matrix, 2015):
The whole screen tested about 5,500 compounds, of which about 2,000 (36%) were called active. Not shown: some 18% with an inconclusive outcome. No stated cut-off is given here; in the data, active means normalized growth mostly below about 0.91 (no sharp cut-off); inconclusive means no clear call, values can overlap the other calls; inactive means mostly above about 0.92. The list shows a part of the results.

Test: chemical genetic growth profiling, strain panel (AID 1159580);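 further: tested at 20 µM; growth read once vehicle control cultures reached saturation at 30 °C; 1 = growth at the plate median or of vehicle wells; lower values mean less growth of the strain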
Settings: growth OD

Measured: normalized growth

O=C(Cn1ccnc1[N+](=O)[O-])NCCO
inactive: S. cerevisiae deletion strains, locus YJR075W, strain HOC1, active compounds read low 1 | S. cerevisiae deletion strains, locus YKL009W, strain mrt4, active compounds read low 1.03 | S. cerevisiae deletion strains, locus YKL068W, active compounds read low 1.02 | S. cerevisiae deletion strains, locus YKL085W, strain MDH1 (second series), active compounds read low 1.03 | S. cerevisiae deletion strains, locus YKL085W, strain MDH1, active compounds read low 1.03 | S. cerevisiae deletion strains, locus YKL160W, strain elf1, active compounds read low 1.02 | S. cerevisiae deletion strains, locus YKL190W, strain CNB1, active compounds read low 1.01 | S. cerevisiae deletion strains, locus YKR001C, strain vps1, active compounds read low 1.01 | S. cerevisiae deletion strains, locus YKR026C, strain gcn3, active compounds read low 1.01 | S. cerevisiae deletion strains, locus YKR091W, strain srl3, active compounds read low 1.01 | S. cerevisiae deletion strains, locus YLL001W, strain dnm1, active compounds read low 1.01 | S. cerevisiae deletion strains, locus YLL026W, active compounds read low 1.01 | S. cerevisiae deletion strains, locus YLL041C, strain sdh2, active compounds read low 1.01 | S. cerevisiae deletion strains, locus YLR027C, strain aat2, active compounds read low 1.01 | S. cerevisiae deletion strains, locus YLR039C, strain RIC1, active compounds read low 1.08 | S. cerevisiae deletion strains, locus YLR058C, strain SHM2, active compounds read low 1.01 | S. cerevisiae deletion strains, locus YLR102C, strain apc9, active compounds read low 1.01 | S. cerevisiae deletion strains, locus YLR113W, strain HOG1, active compounds read low 0.988 | S. cerevisiae deletion strains, locus YLR221C, strain rsa3, active compounds read low 1.02 | S. cerevisiae deletion strains, locus YLR258W, strain gsy2, active compounds read low 1.02 | S. cerevisiae deletion strains, locus YLR262C, strain YPT6 (second series), active compounds read low 1.02 | S. cerevisiae deletion strains, locus YLR262C, strain YPT6, active compounds read low 1.07 | S. cerevisiae deletion strains, locus YLR268W, strain sec22, active compounds read low 0.981 | S. cerevisiae deletion strains, locus YLR320W, strain mms22, active compounds read low 1.03 | S. cerevisiae deletion strains, locus YLR330W, strain CHS5, active compounds read low 1 | S. cerevisiae deletion strains, locus YLR342W, strain FKS1 (second series), active compounds read low 1.08 | S. cerevisiae deletion strains, locus YLR342W, strain FKS1, active compounds read low 1.02 | S. cerevisiae deletion strains, locus YLR357W, strain rsc2, active compounds read low 1.01 | S. cerevisiae deletion strains, locus YLR370C, strain arc18, active compounds read low 1.02 | S. cerevisiae deletion strains, locus YLR371W, strain rom2, active compounds read low 1.01 | S. cerevisiae deletion strains, locus YLR384C, strain iki3, active compounds read low 1.03 | S. cerevisiae deletion strains, locus YLR418C, strain cdc73, active compounds read low 0.95 | S. cerevisiae deletion strains, locus YML016C, strain PPZ1, active compounds read low 1 | S. cerevisiae deletion strains, locus YML032C, strain rad52, active compounds read low 1.02 | S. cerevisiae deletion strains, locus YML120C, strain ndi1, active compounds read low 1 | S. cerevisiae deletion strains, locus YML124C, strain tub3, active compounds read low 1 | S. cerevisiae deletion strains, locus YMR058W, strain fet3, active compounds read low 1.01 | S. cerevisiae deletion strains, locus YMR078C, strain ctf18, active compounds read low 1.01 | S. cerevisiae deletion strains, locus YMR125W, strain sto1, active compounds read low 1.02 | S. cerevisiae deletion strains, locus YMR129W, active compounds read low 1.02 | S. cerevisiae deletion strains, locus YMR205C, strain PFK2, active compounds read low 1.03 | S. cerevisiae deletion strains, locus YMR223W, strain ubp8, active compounds read low 1.02 | S. cerevisiae deletion strains, locus YMR231W, strain pep5, active compounds read low 1.02 | S. cerevisiae deletion strains, locus YMR263W, strain SAP30, active compounds read low 0.993 | S. cerevisiae deletion strains, locus YMR307W, strain GAS1, active compounds read low 1.04 | S. cerevisiae deletion strains, locus YNL067W, strain RPL9B, active compounds read low 0.988 | S. cerevisiae deletion strains, locus YNL071W, strain lat1, active compounds read low 1 | S. cerevisiae deletion strains, locus YNL128W, strain TEP1, active compounds read low 0.991 | S. cerevisiae deletion strains, locus YNL153C, strain GIM3, active compounds read low 0.97 | S. cerevisiae deletion strains, locus YNL183C, strain NPR1, active compounds read low 0.955 | S. cerevisiae deletion strains, locus YNL209W, strain ssb2, active compounds read low 1.02 | S. cerevisiae deletion strains, locus YNL233W, strain BNI4, active compounds read low 1 | S. cerevisiae deletion strains, locus YNL248C, strain rpa49, active compounds read low 1.01 | S. cerevisiae deletion strains, locus YNL250W, strain rad50, active compounds read low 0.99 | S. cerevisiae deletion strains, locus YNL271C, strain bni1, active compounds read low 0.999 | S. cerevisiae deletion strains, locus YNL298W, strain CLA4, active compounds read low 1.01 | S. cerevisiae deletion strains, locus YNL307C, strain MCK1, active compounds read low 1.03 | S. cerevisiae deletion strains, locus YNL322C, strain KRE1 (second series), active compounds read low 1.02 | S. cerevisiae deletion strains, locus YNL322C, strain KRE1, active compounds read low 1.01 | S. cerevisiae deletion strains, locus YNR049C, strain mso1, active compounds read low 1.01 | S. cerevisiae deletion strains, locus YNR052C, strain pop2, active compounds read low 1.01 | S. cerevisiae deletion strains, locus YOL006C, strain TOP1, active compounds read low 1.06 | S. cerevisiae deletion strains, locus YOL012C, strain htz1 0.906 | S. cerevisiae deletion strains, locus YOL147C, strain pex11, active compounds read low 1.01 | S. cerevisiae deletion strains, locus YOR001W, strain rrp6, active compounds read low 1.02 | S. cerevisiae deletion strains, locus YOR061W, strain CKA2, active compounds read low 1 | S. cerevisiae deletion strains, locus YOR069W, strain VPS5, active compounds read low 1.01 | S. cerevisiae deletion strains, locus YOR070C, strain gyp1, active compounds read low 1.03 | S. cerevisiae deletion strains, locus YOR080W, strain dia2, active compounds read low 1.01 | S. cerevisiae deletion strains, locus YOR083W, strain WHI5, active compounds read low 1.02 | S. cerevisiae deletion strains, locus YOR106W, strain vam3, active compounds read low 1.02 | S. cerevisiae deletion strains, locus YOR136W, strain idh2, active compounds read low 1.01 | S. cerevisiae deletion strains, locus YOR144C, strain elg1, active compounds read low 1.01 | S. cerevisiae deletion strains, locus YOR184W, strain ser1, active compounds read low 1.05 | S. cerevisiae deletion strains, locus YOR231W, strain MKK1, active compounds read low 0.986 | S. cerevisiae deletion strains, locus YOR265W, strain rbl2, active compounds read low 1.03 | S. cerevisiae deletion strains, locus YOR270C, strain vph1, active compounds read low 1.03 | S. cerevisiae deletion strains, locus YOR290C, strain snf2, active compounds read low 1.01 | S. cerevisiae deletion strains, locus YOR316C, strain cot1, active compounds read low 1 | S. cerevisiae deletion strains, locus YPL051W, strain arl3, active compounds read low 1.02 | S. cerevisiae deletion strains, locus YPL055C, strain LGE1, active compounds read low 0.955 | S. cerevisiae deletion strains, locus YPL078C, strain atp4, active compounds read low 1.01 | S. cerevisiae deletion strains, locus YPL106C, strain sse1, active compounds read low 1.02 | S. cerevisiae deletion strains, locus YPL240C, strain hsp82, active compounds read low 1.01 | S. cerevisiae deletion strains, locus YPL241C, strain CIN2, active compounds read low 1.01 | S. cerevisiae deletion strains, locus YPL256C, strain CLN2, active compounds read low 0.977 | S. cerevisiae deletion strains, locus YPR119W, strain clb2, active compounds read low 1.01 | S. cerevisiae deletion strains, locus YPR141C, strain kar3, active compounds read low 1.01 | S. cerevisiae deletion strains, locus YPR163C, strain tif3, active compounds read low 1.01 | S. cerevisiae deletion strains, locus YPR167C, strain met16, active compounds read low 1.02 | S. cerevisiae deletion strains, strain wtn01, active compounds read low 1 | S. cerevisiae strains, strain wild type, active compounds read low 1.01
